Experimental data taken from the supplement of paper PMC10849652.
Of roughly 8,800 targets only a part is listed; those with a hit were picked by preference. About 0.5% of all pairs of compound and target were hits.

Legend:
Assay in all cases: log2 fold change, soluble protein after heating vs DMSO (PISA); higher = thermal stabilisation; K562 lysate, 10 uM; active = over 0.2 and 3.5 SD of the protein, either way, in both replicates (recomputed)
[1] = compound: C#Cc1cccc(Nc2ncnc3cc(OCCOC)c(OCCOC)cc23)c1 [erlotinib]
Summary of the method: (§1)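 A 30 min treatment with 10 μM compound was applied to crude K562 extract at 1 mg/mL protein in PBS pH 7.4 with 1 mM MgCl2. Heating for 3 min spanned 48°C-58°C, after which aliquots were pooled, adjusted to 0.5% NP-40 at 4°C and spun at 21,000xg for 90 min. TMTpro 16plex LC-MS/MS of the supernatant, with channel sums equalised, gave values recorded as log-two fold change in thermal stability against solvent controls, from duplicates.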

[2] = compound: C/C(=N\NC(=O)C1=CC(=CC=C1)S(=O)(=O)N2CCOCC2)/C3=C(C=CC(=C3)Cl)O
Summary of the method: as §1

[3] = compound: C1=CC(=CC=C1C2=NC3=C(N2)C=C(C=C3)C(=O)N)OC4=CC=C(C=C4)Cl
Summary of the method: as §1

[4] = compound: C1=CC2=C(C=CC(=C2)/C=C\3/C(=O)NC(=NCC4=CC=CS4)S3)N=C1
Summary of the method: as §1

[5] = compound: C1=CC2=NC=CN=C2C=C1/C=C/3\C(=O)NC(=O)S3
Summary of the method: as §1

[6] = compound: C1=CC=C(C=C1)C2=NC(=C(N2)C3=CC=NC=C3)C4=CC(=C(C=C4)Cl)O
Summary of the method: as §1

[7] = compound: C1=CC=C2C(=C1)C3=NNC4=CC=CC(=C43)C2=O
Summary of the method: as §1

[8] = compound: C1CCN(C1)C(=O)NC2=CC=CC(=C2)NC3=NC=C(C(=N3)NCCC4=CN=CN4)Br
Summary of the method: as §1

[9] = compound: C1CN(CCC1(CC2=CC=C(C=C2)Cl)N)C3=NC=NC4=C3C=CN4
Summary of the method: as §1

[10] = compound: C1COCCN1CCN2C3=CC=CC=C3N=C2NC(=O)C4=CC(=CC=C4)[N+](=O)[O-] [IRAK-1-4 Inhibitor I]
Summary of the method: as §1

[11] = compound: C=CC(=O)N1CCC[C@@H](n2nc(-c3ccc(Oc4ccccc4)cc3)c3c(N)ncnc32)C1 [ibrutinib]
Summary of the method: as §1

[12] = compound: CC(C)(C)Cn1c(N)nc2ccc(-c3[nH]c(C(C)(C)C)nc3-c3ccc(F)cc3)nc21 [ralimetinib]
Summary of the method: as §1

[13] = compound: CC(C)(O)CC(=O)NCCn1ccc2ncnc(Nc3ccc(Oc4cccc(C(F)(F)F)c4)c(Cl)c3)c21
Summary of the method: as §1

[14] = compound: CC(C)C1=C2N=C(C=C(N2N=C1)NCC3=CC=CC=C3)NCCCCCCN
Summary of the method: as §1

[15] = compound: CC1=C(C(CC(=O)N1)C2=CC=C(C=C2)C(F)(F)F)C(=O)NC3=C(C=C4C(=C3)C=NN4)F
Summary of the method: as §1

[16] = compound: CC1=C(C2=C(C=C1)C(=O)C3=CC=CC=C3N2CCCN)C
Summary of the method: as §1

[17] = compound: CC1=C(C=C(C=C1)NC(=O)C2=CC(=CC=C2)C(C)(C)C#N)NC3=CC4=C(C=C3)N=CN(C4=O)C
Summary of the method: as §1

[18] = compound: CC1=C(C=C(C=C1)NC(=O)C2=CC(=CC=C2)N(C)C)NC(=O)C3=CC=C(C=C3)O
Summary of the method: as §1

[19] = compound: CC(=O)c1cnc2ccc(-c3cc(Cl)c(O)c(Cl)c3)nc2c1N[C@H]1CC[C@H](CN(C)C)CC1
Summary of the method: as §1

[20] = compound: CC1=CC=C(C=C1)SC2=C3C=C(SC3=CN=C2)C(=O)N
Summary of the method: as §1

Measured: log2 fold change

FBRSL1, A0A3B3IRR3
inactive: [1] -0.014 | [2] -0.021 | [3] 0.042 | [4] -0.03 | [5] 0 | [6] -0.028 | [7] -0.199 | [8] 0.043 | [9] -0.015 | [10] -0.024 | [11] 0.072 | [12] 0.027 | [13] 0.008 | [14] -0.075 | [15] -0.01 | [16] 0.183 | [18] 0.012
active: [17] -0.381

FMNL2 isoform 3 (UniProt Q96PY5)
Chain of UniProt Q96PY5 (Q96PY5 whole entry, looked up): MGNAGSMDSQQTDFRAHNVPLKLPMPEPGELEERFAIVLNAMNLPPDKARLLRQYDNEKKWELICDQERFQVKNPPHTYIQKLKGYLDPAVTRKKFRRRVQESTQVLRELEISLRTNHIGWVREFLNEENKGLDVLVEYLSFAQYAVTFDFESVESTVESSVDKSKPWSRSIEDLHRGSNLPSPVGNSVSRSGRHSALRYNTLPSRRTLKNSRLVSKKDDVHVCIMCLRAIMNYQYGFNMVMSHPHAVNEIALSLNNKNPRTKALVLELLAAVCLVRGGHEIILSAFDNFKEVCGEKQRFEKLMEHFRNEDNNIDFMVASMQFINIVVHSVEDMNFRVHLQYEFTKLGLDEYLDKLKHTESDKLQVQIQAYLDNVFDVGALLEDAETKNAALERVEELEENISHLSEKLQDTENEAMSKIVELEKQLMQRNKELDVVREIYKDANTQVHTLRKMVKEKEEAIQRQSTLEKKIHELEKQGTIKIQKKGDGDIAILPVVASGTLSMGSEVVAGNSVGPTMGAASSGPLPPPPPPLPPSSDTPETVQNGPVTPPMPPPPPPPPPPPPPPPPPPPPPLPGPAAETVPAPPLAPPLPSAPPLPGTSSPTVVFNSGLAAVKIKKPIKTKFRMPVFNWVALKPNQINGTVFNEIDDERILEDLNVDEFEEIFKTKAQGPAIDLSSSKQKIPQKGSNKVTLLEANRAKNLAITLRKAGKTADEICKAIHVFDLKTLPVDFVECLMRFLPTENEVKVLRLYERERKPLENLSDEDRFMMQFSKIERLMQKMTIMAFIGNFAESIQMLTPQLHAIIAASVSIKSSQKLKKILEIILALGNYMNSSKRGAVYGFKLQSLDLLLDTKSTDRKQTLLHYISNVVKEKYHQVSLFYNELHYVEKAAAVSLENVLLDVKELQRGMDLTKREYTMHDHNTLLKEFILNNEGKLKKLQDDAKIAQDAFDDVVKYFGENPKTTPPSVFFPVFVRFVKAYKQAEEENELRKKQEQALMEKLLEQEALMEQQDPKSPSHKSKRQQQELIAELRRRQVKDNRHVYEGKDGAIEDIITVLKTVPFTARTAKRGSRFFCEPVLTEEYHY
inactive: [1] -0.02 | [3] -0.064 | [6] 0.083 | [10] -0.092 | [19] -0.048 | [12] -0.02 | [13] 0.185 | [14] 0.065 | [15] -0.056 | [16] 0.071 | [17] 0.116 | [18] 0.048 | [20] -0.003

FOXJ2 (UniProt Q9P0K8)
Chain of UniProt Q9P0K8 (Q9P0K8 whole entry, looked up): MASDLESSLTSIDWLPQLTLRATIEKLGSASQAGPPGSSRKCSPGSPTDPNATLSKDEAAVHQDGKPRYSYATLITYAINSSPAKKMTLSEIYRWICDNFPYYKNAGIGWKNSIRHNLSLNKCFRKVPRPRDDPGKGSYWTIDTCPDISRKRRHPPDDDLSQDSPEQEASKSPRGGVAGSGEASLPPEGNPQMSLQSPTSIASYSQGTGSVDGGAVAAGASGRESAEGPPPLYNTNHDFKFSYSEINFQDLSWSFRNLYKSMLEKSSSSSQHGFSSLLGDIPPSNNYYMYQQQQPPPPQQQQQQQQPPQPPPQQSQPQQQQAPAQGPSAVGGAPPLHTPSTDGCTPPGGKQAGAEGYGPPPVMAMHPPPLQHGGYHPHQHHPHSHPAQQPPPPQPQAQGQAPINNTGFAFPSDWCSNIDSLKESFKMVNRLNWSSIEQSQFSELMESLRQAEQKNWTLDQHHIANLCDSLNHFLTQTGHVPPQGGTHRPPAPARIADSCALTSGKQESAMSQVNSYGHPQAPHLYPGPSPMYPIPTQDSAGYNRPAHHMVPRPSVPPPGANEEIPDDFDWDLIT
inactive: [1] 0.102 | [3] 0.056 | [5] 0.139 | [6] 0.026 | [8] 0.138 | [9] -0.036 | [10] -0.03 | [11] -0.045 | [12] 0.02 | [13] -0.035 | [14] 0.091 | [15] 0.041 | [16] -0.129 | [18] 0.108

EHHADH (UniProt Q08426)
Chain of UniProt Q08426 (Q08426 whole entry, looked up): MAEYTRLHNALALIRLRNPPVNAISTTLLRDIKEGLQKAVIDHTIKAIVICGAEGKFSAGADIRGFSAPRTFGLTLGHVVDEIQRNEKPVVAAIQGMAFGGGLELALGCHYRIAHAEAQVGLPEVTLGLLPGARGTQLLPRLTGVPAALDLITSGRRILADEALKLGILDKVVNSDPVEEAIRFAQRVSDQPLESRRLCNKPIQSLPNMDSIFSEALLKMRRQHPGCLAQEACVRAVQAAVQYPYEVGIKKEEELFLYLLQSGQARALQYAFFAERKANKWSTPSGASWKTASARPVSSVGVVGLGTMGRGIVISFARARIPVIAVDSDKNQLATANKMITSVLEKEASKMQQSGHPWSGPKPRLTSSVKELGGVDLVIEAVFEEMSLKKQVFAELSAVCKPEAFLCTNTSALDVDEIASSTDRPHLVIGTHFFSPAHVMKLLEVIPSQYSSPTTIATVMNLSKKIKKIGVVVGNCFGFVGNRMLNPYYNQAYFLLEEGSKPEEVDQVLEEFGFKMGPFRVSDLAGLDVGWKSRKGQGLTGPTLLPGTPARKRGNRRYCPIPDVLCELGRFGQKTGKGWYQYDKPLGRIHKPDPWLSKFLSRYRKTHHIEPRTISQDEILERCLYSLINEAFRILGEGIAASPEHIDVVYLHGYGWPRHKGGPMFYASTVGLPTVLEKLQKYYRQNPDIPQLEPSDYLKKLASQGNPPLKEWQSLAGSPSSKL
inactive: [1] -0.05 | [3] 0.08 | [5] -0.029 | [6] 0.007 | [8] 0.045 | [9] -0.106 | [10] -0.09 | [11] 0.059 | [19] -0.023 | [12] 0.021 | [13] -0.084 | [14] -0.016 | [15] -0.003 | [16] 0.128 | [17] -0.027 | [18] 0.031 | [20] 0.008

EPB41 isoform 4 (UniProt P11171)
inactive: [1] -0.128 | [3] -0.054 | [6] -0.012 | [10] 0.002 | [19] 0.048 | [12] -0.056 | [13] -0.018 | [14] 0.148 | [15] -0.012 | [17] 0.042 | [18] -0.001 | [20] -0.004

FAM76B (UniProt Q5HYJ3)
Chain of UniProt Q5HYJ3 (Q5HYJ3 whole entry, looked up): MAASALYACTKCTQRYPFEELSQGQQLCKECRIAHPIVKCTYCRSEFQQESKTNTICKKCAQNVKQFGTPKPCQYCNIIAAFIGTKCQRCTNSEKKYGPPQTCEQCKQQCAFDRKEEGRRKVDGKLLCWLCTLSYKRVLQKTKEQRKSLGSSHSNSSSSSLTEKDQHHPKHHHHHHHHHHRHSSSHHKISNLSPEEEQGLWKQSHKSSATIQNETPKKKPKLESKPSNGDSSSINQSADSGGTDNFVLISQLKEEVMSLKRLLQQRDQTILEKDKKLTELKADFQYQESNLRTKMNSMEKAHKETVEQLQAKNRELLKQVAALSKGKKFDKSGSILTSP
inactive: [1] -0.027 | [2] -0.35 | [3] -0.016 | [4] -0.137 | [6] -0.053 | [7] 0.046 | [8] -0.019 | [9] 0.061 | [10] -0.008 | [19] -0.025 | [12] -0.005 | [13] -0.01 | [14] -0.06 | [15] -0.012 | [16] -0.02 | [17] 0.023 | [18] -0.002 | [20] -0.011

GC isoform 3 (UniProt P02774)
Chain of UniProt P02774 (P02774 whole entry, looked up): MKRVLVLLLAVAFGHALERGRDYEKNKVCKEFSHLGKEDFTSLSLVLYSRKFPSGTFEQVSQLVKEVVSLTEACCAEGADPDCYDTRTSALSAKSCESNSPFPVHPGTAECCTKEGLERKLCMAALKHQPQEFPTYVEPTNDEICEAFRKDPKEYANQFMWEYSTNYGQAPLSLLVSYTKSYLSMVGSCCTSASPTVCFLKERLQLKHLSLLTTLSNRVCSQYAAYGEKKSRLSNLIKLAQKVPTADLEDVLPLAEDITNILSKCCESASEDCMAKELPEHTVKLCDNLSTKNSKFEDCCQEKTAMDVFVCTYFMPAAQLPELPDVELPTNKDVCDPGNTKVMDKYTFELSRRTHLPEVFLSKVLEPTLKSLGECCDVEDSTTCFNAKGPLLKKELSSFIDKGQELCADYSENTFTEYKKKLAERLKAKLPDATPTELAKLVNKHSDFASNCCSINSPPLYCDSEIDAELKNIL
active: [13] -0.559
inactive: [2] 0.039 | [4] -0.019 | [6] -0.199 | [7] 0.012 | [8] 0.051 | [9] 0.055 | [10] 0.15 | [12] 0.051 | [16] -0.148 | [17] -0.087 | [18] -0.101

ESRRB isoform 1 (UniProt O95718)
Chain of UniProt O95718 (O95718 whole entry, looked up): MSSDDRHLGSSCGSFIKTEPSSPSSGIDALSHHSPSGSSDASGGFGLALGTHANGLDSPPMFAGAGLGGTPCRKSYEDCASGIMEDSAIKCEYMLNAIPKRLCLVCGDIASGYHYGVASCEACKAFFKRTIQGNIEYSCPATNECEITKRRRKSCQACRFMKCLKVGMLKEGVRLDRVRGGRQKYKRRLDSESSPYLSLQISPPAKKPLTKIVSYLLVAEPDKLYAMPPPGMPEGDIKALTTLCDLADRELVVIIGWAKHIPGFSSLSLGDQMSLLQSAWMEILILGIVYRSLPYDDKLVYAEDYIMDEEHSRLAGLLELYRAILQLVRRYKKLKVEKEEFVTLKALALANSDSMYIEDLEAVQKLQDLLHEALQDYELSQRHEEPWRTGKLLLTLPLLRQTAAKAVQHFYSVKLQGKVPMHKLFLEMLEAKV
inactive: [1] 0.1 | [5] -0.021 | [6] 0.016 | [10] 0.236 | [11] -0.047 | [12] 0.035 | [13] -0.087 | [14] -0.187 | [18] 0.053
active: [3] -0.783

FAM111A (UniProt Q96PZ2)
Chain of UniProt Q96PZ2 (Q96PZ2 whole entry, looked up): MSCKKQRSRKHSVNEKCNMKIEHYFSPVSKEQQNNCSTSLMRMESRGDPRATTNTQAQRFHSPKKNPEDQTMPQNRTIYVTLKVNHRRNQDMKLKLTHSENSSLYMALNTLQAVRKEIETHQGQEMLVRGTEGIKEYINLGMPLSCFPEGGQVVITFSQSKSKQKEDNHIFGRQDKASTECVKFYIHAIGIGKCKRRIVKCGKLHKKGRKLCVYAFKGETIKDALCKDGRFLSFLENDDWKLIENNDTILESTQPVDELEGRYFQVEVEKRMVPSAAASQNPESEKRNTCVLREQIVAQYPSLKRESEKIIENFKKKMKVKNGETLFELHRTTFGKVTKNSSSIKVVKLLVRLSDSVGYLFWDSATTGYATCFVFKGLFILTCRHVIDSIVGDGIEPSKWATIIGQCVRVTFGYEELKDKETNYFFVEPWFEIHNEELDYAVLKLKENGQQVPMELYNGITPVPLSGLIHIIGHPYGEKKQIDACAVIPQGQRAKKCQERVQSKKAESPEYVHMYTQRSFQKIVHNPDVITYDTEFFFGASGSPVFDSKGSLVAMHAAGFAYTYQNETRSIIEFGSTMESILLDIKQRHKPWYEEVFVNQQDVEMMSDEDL
inactive: [1] -0.025 | [2] -0.04 | [3] -0.01 | [4] 0.002 | [6] -0.088 | [7] -0.088 | [8] 0.046 | [9] 0.022 | [10] -0.088 | [19] 0.171 | [12] 0.116 | [13] 0.083 | [14] 0.125 | [16] -0.106 | [17] -0.093 | [18] 0.022 | [20] -0.244

EID1 (UniProt Q9Y6B2)
Chain of UniProt Q9Y6B2 (Q9Y6B2 whole entry, looked up): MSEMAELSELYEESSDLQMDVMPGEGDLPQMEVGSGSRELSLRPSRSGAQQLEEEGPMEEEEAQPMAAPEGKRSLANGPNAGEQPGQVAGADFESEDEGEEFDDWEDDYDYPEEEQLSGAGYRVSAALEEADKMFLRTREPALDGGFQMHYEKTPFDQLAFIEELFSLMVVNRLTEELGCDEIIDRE
inactive: [1] 0.089 | [3] -0.172 | [6] 0.096 | [8] 0.064 | [9] 0.091 | [10] 0.044 | [12] -0.06 | [13] -0.042 | [14] -0.173 | [15] 0.05 | [16] -0.116 | [18] -0.008

FOXL2 (UniProt P58012)
Chain of UniProt P58012 (P58012 whole entry, looked up): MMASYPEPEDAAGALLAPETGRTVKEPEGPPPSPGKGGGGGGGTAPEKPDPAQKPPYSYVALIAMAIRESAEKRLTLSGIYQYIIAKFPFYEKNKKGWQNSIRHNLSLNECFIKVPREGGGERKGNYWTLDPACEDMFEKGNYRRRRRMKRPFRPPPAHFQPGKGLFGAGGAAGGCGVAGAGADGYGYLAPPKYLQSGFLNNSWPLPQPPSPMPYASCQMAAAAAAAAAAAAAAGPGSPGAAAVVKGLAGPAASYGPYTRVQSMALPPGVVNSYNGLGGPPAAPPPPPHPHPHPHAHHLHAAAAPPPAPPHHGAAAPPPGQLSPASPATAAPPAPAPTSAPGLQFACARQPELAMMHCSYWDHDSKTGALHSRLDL
inactive: [1] 0.274 | [3] -0.129 | [5] -0.006 | [6] -0.085 | [8] -0.024 | [9] 0.187 | [10] 0.026 | [11] -0.074 | [19] -0.065 | [12] 0.264 | [13] -0.095 | [14] 0.161 | [16] -0.023 | [18] 0.02 | [20] -0.035
